Measurements as given in PubChem BioAssay.
A number with no mark means an inactive call. The source made the active and inactive calls.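 Rule for the calls, unless noted: active = mean inhibition above 46.68%, the untreated control wells mean plus 3 SD; inactive = the rest.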

Key:
[1] = target: Nuclear receptor coactivator 1 (Homo sapiens) (UniProt Q15788); assay: NCOA1 GAL4-fusion reporter inhibition – cell-based, luminescence, quadruplicate, confirmation (AID 588820); conditions: HEK293 GAL4-SRC1 luciferase reporter, at 3.6 µM, stronger effect = higher value;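 note: 0% = DMSO wells and 100% = gossypol 36 µM treated wells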
Nuclear receptor coactivator 1 (Homo sapiens), sequence (Q15788 whole entry, looked up, the tested form may be a part): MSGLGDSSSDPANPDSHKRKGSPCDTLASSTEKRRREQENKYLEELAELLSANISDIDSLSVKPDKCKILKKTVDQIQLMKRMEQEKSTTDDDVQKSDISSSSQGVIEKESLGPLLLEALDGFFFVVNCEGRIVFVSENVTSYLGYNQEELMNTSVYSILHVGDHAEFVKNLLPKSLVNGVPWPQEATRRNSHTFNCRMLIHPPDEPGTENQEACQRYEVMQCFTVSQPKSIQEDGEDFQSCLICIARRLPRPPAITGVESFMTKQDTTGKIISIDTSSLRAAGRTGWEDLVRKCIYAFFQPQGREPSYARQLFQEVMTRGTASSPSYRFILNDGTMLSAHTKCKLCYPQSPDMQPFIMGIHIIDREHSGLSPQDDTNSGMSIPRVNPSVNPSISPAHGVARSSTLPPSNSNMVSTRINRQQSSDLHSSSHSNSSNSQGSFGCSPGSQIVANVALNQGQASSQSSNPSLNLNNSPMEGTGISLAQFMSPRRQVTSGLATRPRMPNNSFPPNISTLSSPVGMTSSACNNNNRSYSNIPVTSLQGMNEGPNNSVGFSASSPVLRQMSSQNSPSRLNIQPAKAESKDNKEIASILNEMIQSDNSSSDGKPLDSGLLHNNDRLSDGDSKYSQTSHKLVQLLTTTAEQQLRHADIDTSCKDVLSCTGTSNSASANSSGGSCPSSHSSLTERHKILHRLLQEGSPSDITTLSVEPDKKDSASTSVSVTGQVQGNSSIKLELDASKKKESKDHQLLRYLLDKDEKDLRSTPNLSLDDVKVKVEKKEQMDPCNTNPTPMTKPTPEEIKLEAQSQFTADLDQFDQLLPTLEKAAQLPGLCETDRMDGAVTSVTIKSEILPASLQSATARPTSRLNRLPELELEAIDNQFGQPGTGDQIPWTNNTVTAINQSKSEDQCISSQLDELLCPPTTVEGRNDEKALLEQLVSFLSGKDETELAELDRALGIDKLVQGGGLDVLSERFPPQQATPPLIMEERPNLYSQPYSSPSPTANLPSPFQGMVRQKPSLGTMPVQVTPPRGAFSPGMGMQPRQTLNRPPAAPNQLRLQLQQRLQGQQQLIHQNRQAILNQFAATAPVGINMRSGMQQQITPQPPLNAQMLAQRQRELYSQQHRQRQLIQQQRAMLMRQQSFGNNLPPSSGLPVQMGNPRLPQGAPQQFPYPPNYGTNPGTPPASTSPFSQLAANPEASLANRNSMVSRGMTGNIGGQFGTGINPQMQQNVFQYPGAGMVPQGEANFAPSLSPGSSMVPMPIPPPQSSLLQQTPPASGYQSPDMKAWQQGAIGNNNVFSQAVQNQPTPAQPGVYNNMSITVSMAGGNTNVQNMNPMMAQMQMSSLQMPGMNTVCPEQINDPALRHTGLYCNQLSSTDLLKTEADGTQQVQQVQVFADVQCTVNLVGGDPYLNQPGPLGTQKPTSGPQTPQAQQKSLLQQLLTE

[2] = repression of VP16-driven luciferase reporter – cell-based, luminescence, high throughput, counter-screen for SRC1 inhibitor project (AID 588824; in the data active = inhibition above about 25%); conditions: cell-based VP16 transactivation luciferase luminescence; at 3.6 µM; stronger effect = higher value

SMILES	inhibition [1]	inhibition [2]
CC(C)c1ccc2c(c1)C(N1CCN(C)CC1)Cc1cccnc1S2 (stereo not given)	6.3%	-5.2%
CCOC(=O)c1[nH]c(C)c(C(=O)OCc2ccc(C)cc2)c1C	4.43%	5.19%
CCOc1ccc(NC(=O)NCCCSC2CCCCC2)cc1	-7.9%	-11.4%
C=C(C)Cn1c(SCC(=O)O)nc2c1c(=O)[nH]c(=O)n2C	5.38%	10.2%
CCOC(=O)CSc1cc(-c2ccccc2)nc2ncnn12	17.9%	4.7%
O=C1NCCc2c1[nH]c1ccc([N+](=O)[O-])cc21	23.1%	18.1%
COc1cc(C(=O)OCC(=O)NC(N)=O)cc(CN2C(=O)c3ccccc3C2=O)c1OC	-10.9%	-8.55%
CCC(Oc1ccccc1)C(=O)Nc1cc(C(F)(F)F)ccc1N1CCOCC1 (stereo not given)	10.6%	1.21%
COc1ccc(NC(=O)c2cc3c(s2)CCC(C)C3)cc1S(=O)(=O)N1CCOCC1 (stereo not given)	9.02%	25.1%
O=C(Nc1ccccc1)N1CCCN(c2ccc(C(F)(F)F)cn2)CC1	-0.62%	-2.54%
COc1ccc2cc3cc(C(=O)NCc4cccs4)oc3nc2c1	4.16%	39.4% (active)
Cc1ccc(Oc2ccccc2NC(=O)CSCC(=O)Nc2cc(C)on2)cc1	1.59%	16.1%
CC(=O)c1cccc(NC(=O)COc2cc3oc(=O)c(CC(C)O)c(C)c3cc2Cl)c1 (stereo not given)	28.4%	22%
CC(Oc1ccccc1)C(=O)N1CCC2(CC1)CC(=O)c1ccccc1O2 (stereo not given)	5.89%	3.37%
CCN(CC)S(=O)(=O)c1cccc(C(=O)OCC(=O)Nc2ccc3c(c2)c2ccccc2n3CC)c1	-11.9%	24.3%
Cc1ccc(S(=O)(=O)NCCC2=CCCCC2)cc1	-5.59%	7%
CCOc1cc(C(=S)N2CCCCC2)ccc1OCC(=O)NCc1ccccc1	-15.9%	-12.5%
Cc1nn(Cc2cccc(F)c2)c(C)c1NC(=O)c1ccc(COc2ccccc2Cl)cc1	31.2%	46.7% (active)
CCCCCN(C(=O)CCC(=O)OCC(=O)N(CC#N)c1ccccc1)c1c(N)n(CCCC)c(=O)[nH]c1=O	-5.77%	1.44%
COc1ccc(C2CC(c3ccc(Br)cc3)=NN2C(=O)CSC2=NCCS2)cc1 (stereo not given)	7.19%	10.6%
OC[C@@H]1CN(Cc2ccc(-c3ccccc3)cc2)C[C@H](n2cnc3c(NCc4ccncc4)ncnc32)O1	10.1%	28.9% (active)
Cn1c2ccccc2c(=O)c2ccc(C#CC3(O)CCCCC3)cc21	-132%	-43.1%
CC(C)Nc1ccc(Nc2ccnc3cc4ccccc4cc23)cc1	29.3%	38% (active)
O=C(O)CNC(=O)c1cccc(C(F)(F)F)c1	-9.63%	-6.05%
CCCCCOC(=O)C1=C(C)NC(=O)NC1c1ccc([N+](=O)[O-])cc1 (stereo not given)	-6.01%	2.27%

SMILES	inhibition [1]	inhibition [2]
CCc1c(C)nc2c(C)cccc2c1SCCC#N	24.9%	8.27%
COc1ccc(Cl)cc1NC(=O)Nc1ccccc1C(N)=O	9.1%	17.7%
CCOc1ccc(-c2[nH]ncc2-c2ccc(Cl)cc2)c(O)c1	-8.3%	3.27%
COc1ccc(NS(=O)(=O)c2cc(NC(=O)CC(C)(C)C)ccc2N2CCCC2)cc1	-10.7%	-1.18%
CC(C)C(=O)NC(Nc1cccc([N+](=O)[O-])c1)C(Cl)(Cl)Cl (stereo not given)	1.13%	0.4%
CCOC(=O)C1CCN(S(=O)(=O)c2ccc3c(c2)CC(C)N3C(=O)C2CC2)CC1 (stereo not given)	-22.1%	3.71%
Nn1c(SCC(=O)Nc2ccccc2)nnc(Cc2ccccc2)c1=O	0.49%	5.01%
CCc1ccc(CNC(=O)C2CCCN(S(=O)(=O)N(CC)c3ccccc3)C2)cc1 (stereo not given)	-39.2%	-3.99%
COc1ccccc1OCCn1c(C)c(C=O)c2ccccc21	10.8%	8.95%
COC(=O)c1sc2cnccc2c1N	21.5%	4.54%
COc1ccc(C(=O)Nc2ccc(-c3ccc(C)o3)cc2)cc1S(=O)(=O)N1CCOCC1	-16.1%	22.2%
COc1ccccc1NC(=O)Cn1c(C)cc(=O)c2cccc(OC)c21	-24.2%	4.63%
CCN1CCN(S(=O)(=O)c2cc(OCC(=O)NC3CCCCC3)c(C)cc2Cl)CC1	-7.06%	31.1% (active)
Cc1ccc(S(=O)(=O)N(C)c2ccc(C(=O)N3CCN(Cc4ccc5c(c4)OCO5)CC3)cc2)cc1	9.2%	30% (active)
Cc1c(C(=O)NCC2COc3ccccc3O2)oc2ccc(S(=O)(=O)N3CCOCC3)cc12 (stereo not given)	-7.47%	15.8%
O=C(OCC(=O)N1CCN(S(=O)(=O)c2ccc(Cl)cc2)CC1)c1cccc(OC(F)F)c1	-50.5%	-5.85%
Cc1ccc(C2/C(=C(\O)c3ccc4c(c3)OCCO4)C(=O)C(=O)N2Cc2cccnc2)cc1 (stereo not given)	-15.5%	-9.56%
CCN(C(=O)c1cccc(S(=O)(=O)N(C)C)c1)C12CC3CC(CC(C3)C1)C2	14.8%	19.5%
COc1cc2c(cc1OC)CN(CC(=O)Nc1cccc([N+](=O)[O-])c1)CC2	4.85%	6.41%
COc1ccc(-c2cc(=O)oc3c(C)c(O)c(CN(C)C)cc23)cc1	17.5%	18.4%
O=C1CC2(CCCC2)CC(=O)N1CCCCN1CCN(c2ncccn2)CC1	0.34%	2.87%
COc1cccc(NC2=NC3(CCCCC3)N=C(N)N2)c1	-9.2%	9.05%
CCC1(c2ccccc2)NC(=O)N(CC(=O)Nc2ccccc2C(=O)NC2CCCC2)C1=O (stereo not given)	-5.15%	-0.59%
CC(=O)c1sc2nc(C)c3c(c2c1N)CCCC3	13.4%	3.88%
Cc1nc(N=C(N)N)nc2ccccc12	2.65%	-11.1%
